Among the data in paper PMC7819943, “Rice protein-binding microarrays: a tool to detect cis-acting elements near promoter regions in rice” are binding signal values, retold here.

The full ranking holds about 39,000 sequences; the median of “fluorescence intensity (a.u.)” is about 4,300, and the highest 2% start at about 39,000. For the sample, the highest values were picked, then their nearest neighbours and some sequences at random.

This test has as its target T1, OsSMF1 (Oryza sativa, UniProt Q6ZLB0 1-436).
T1 sequence: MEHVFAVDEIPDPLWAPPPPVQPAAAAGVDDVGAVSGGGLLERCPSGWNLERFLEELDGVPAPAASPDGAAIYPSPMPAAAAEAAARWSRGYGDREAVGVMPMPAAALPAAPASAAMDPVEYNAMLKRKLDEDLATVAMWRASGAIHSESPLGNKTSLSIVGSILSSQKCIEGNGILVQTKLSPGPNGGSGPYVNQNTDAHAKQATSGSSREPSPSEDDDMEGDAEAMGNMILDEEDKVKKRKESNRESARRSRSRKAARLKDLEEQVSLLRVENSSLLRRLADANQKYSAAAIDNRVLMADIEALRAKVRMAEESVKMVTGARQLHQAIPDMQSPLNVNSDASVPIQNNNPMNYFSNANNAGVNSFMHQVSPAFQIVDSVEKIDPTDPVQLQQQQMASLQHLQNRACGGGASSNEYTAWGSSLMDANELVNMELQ
The experiment in a line: protein-binding microarray (RPBM); PBS, 2% BSA, 51.3 ng/ul salmon testes DNA, 50 uM zinc acetate, 200 nM TF, 25 C, 1 h; high values mean tight binding. The conditions noted are these: protein: recombinant; tags: N-terminal polyhistidine and DsRed monomer fusion (pET32a); chain copies: 2; label: CyDye5-dUTP incorporated in the synthesized complementary strand; 3' TTTTT single-stranded linker to array surface; dsDNA, one strand shown. A digest of the protocol:
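Using Ni–NTA, transcription factors fused N-terminally to polyhistidine and DsRed were purified after expression in E. coli BL21-CodonPlus. These were incubated at 200 nM with a blocked, double-stranded custom Agilent array for 1 h at 25 °C in a buffer containing 50 µM zinc acetate, and the array was washed. The binding signal is per-feature fluorescence intensity (arbitrary units) on an Axon 4000B scanner.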
As to “GGGGATGGGGATTCGATGTGTCTATGCGTGGGCCCTGGTTCGGAGTCACCTAGTGCAG”, the binding signal is 3860 fluorescence intensity (a.u.). “CTGCGGTTGCATTGCATGGAGATGGACCCTCAACCAGCTACGGAGTCACCTAGTGCAG”: the binding signal was 3700 fluorescence intensity (a.u.). The result for “ACCACACACACACTGACACTGTGACACAACACAACACGGCCGGAGTCACCTAGTGCAG” reads 6920 fluorescence intensity (a.u.). With “GAAGGAATTGGATTGAATCAGAAAGGGGATCGATTCGATGCGGAGTCACCTAGTGCAG”, the binding signal was 45200 fluorescence intensity (a.u.). Under “CGCGAAAGGCGTGAAACCAGTGCACGCATCACCCATCTCGCGGAGTCACCTAGTGCAG” stands 3400 fluorescence intensity (a.u.). On to “TGTGACCCATTCTAATACAATAAATCTGGACATGTGTACTCGGAGTCACCTAGTGCAG”, for which the binding signal is 3630 fluorescence intensity (a.u.). Consider “TTTCAACAGATATTTTATTGTGACGTTGCAATTACTAAAACGGAGTCACCTAGTGCAG”, for which the binding signal is 4950 fluorescence intensity (a.u.). As to “GCTTGCTCGCCGGCGGTGTGGGAATGATGACTCCCAGCCCCGGAGTCACCTAGTGCAG”, the binding signal is 4050 fluorescence intensity (a.u.). For the sequence “TGTCAATAATGCATCCTGCAGCTAACATCAAATGACATGGCGGAGTCACCTAGTGCAG”, the binding signal was 3150 fluorescence intensity (a.u.). For “GTTTGAGATGTGTAATAAAGGATCGATCTTGTTGACGATCCGGAGTCACCTAGTGCAG”, the binding signal was 3530 fluorescence intensity (a.u.). With “CTATTAGAATATTTTATAATAGTTAATAGTTAATTAATTACGGAGTCACCTAGTGCAG”, the binding signal is 39700 fluorescence intensity (a.u.). Regarding “TGCACGCACAGCCATCCACAAGCCATGAGCCGGCGCGAGACGGAGTCACCTAGTGCAG”, the binding signal is 3640 fluorescence intensity (a.u.).

With “GCGTGCGCGTCGACGTCGTCACCGCCGTCCACGGCGTAGTCGGAGTCACCTAGTGCAG”, the binding signal is 5680 fluorescence intensity (a.u.). As to “CGGGAGGGGAGGGGAATGGATGTGGGGAGGAGAGAGACTGCGGAGTCACCTAGTGCAG”, the binding signal is 4600 fluorescence intensity (a.u.). On to “TGGTCACTGCAGCAGGTTCAGGACAAAGCAACCTGTTTCTCGGAGTCACCTAGTGCAG”, for which the binding signal was 3600 fluorescence intensity (a.u.). As for “AATGGACCACCGTTAGTCCACCAGTCAGCCAACCAATGGCCGGAGTCACCTAGTGCAG”, the binding signal is 3360 fluorescence intensity (a.u.). In the case of “GCACCTCGCAATATCCATGGTCCCCGCTGCCCGTGGACTCCGGAGTCACCTAGTGCAG”, the binding signal was 41200 fluorescence intensity (a.u.). Consider “ACTTCACCAGTTCACCACCGTGGCACTCCCTGGGACTGAACGGAGTCACCTAGTGCAG”, for which the binding signal is 3640 fluorescence intensity (a.u.).

For “GCAGGGCAGGCTGACAGCTCATCTTCTCAGAGGATCCGATCGGAGTCACCTAGTGCAG”, the binding signal is 5100 fluorescence intensity (a.u.). The result for “GAGTGGAGAAGGCGCGCCACCGTCGCTAGAGCCGATGCTGCGGAGTCACCTAGTGCAG” reads 47700 fluorescence intensity (a.u.). In the case of “CAAATTTTAATCCTAGAAAAGCTTATATTTGAAGGAGAAGCGGAGTCACCTAGTGCAG”, the binding signal is 31100 fluorescence intensity (a.u.). On to “CCATCTCGGCCCATGAGGATGCTGACGTCACCGCGTCGTCCGGAGTCACCTAGTGCAG”, for which the binding signal was 42700 fluorescence intensity (a.u.).

In the case of “CTCGCGTCGCCACGCAACTTAATTAATTTAGCCCCTAATTCGGAGTCACCTAGTGCAG”, the binding signal is 3640 fluorescence intensity (a.u.). Take “TAATTGGGGTGATGTGGCTAATTCTCAAAGCAGTTTTATACGGAGTCACCTAGTGCAG”: the binding signal was 5820 fluorescence intensity (a.u.). For the sequence “CTGACAGCTTTTAGTTCACAAATATCAGTAAGATTTCCCTCGGAGTCACCTAGTGCAG”, the binding signal was 43200 fluorescence intensity (a.u.).

For “GCGGTTTCCTAGTTGACTGACCAAACAATTCATATATATTCGGAGTCACCTAGTGCAG”, the binding signal was 6140 fluorescence intensity (a.u.). The result for “TGTACATTGTTTGAACTAATCAGTAATCATCACAGTGGTTCGGAGTCACCTAGTGCAG” reads 3160 fluorescence intensity (a.u.).

“TTGGCGTGACTAGGCGCAATTTCTGCAAATTGGAGCTCGGCGGAGTCACCTAGTGCAG”: the binding signal was 7820 fluorescence intensity (a.u.). In the case of “CATCTCCATTCTTTCATCCTCATCTCTAATGGAGAATTTCCGGAGTCACCTAGTGCAG”, the binding signal is 3920 fluorescence intensity (a.u.). The result for “CAAATCAAATTACCACATAAGCACCACGTCAATGCCACGTCGGAGTCACCTAGTGCAG” reads 22200 fluorescence intensity (a.u.). On to “TCACCCTGTCCTCGTCACGTCCCATTTTACATCCACCACCCGGAGTCACCTAGTGCAG”, for which the binding signal is 6570 fluorescence intensity (a.u.). For “AGAGAGAGAGAGAGAGAGAGAGAGCTCAGGATCGACGAGACGGAGTCACCTAGTGCAG”, the binding signal is 16900 fluorescence intensity (a.u.). For the sequence “AGCAAGCAAAGCCGAAGAATTGTTACACGGCCAAAGTGGACGGAGTCACCTAGTGCAG”, the binding signal is 41200 fluorescence intensity (a.u.). Turning to “TGAGAATACCAGATGACAAAAGGTGACAGTAGTTAGGAACCGGAGTCACCTAGTGCAG”, the binding signal was 4190 fluorescence intensity (a.u.).

Take “CTCTTCATTTGTTAATTTAATTTGATTAATTCAGTGCTTCCGGAGTCACCTAGTGCAG”: the binding signal was 64900 fluorescence intensity (a.u.).

“CCGGGCTACCATCGCGGCGACGAAACGTGCATCATCATCCCGGAGTCACCTAGTGCAG”: the binding signal is 3850 fluorescence intensity (a.u.). For the sequence “TGGGCCCACCCCTCCACTCGCCCTCCTCTTCCCGCCACGTCGGAGTCACCTAGTGCAG”, the binding signal was 6190 fluorescence intensity (a.u.). For the sequence “ATCTTTTCTAGTACCAGGATCTTGTGTTGGTGATAGAGAGCGGAGTCACCTAGTGCAG”, the binding signal was 42500 fluorescence intensity (a.u.). As for “CGCCTCCGTGGACCCGGTCCACGGGGAGATTACACCTTCACGGAGTCACCTAGTGCAG”, the binding signal was 57600 fluorescence intensity (a.u.).

Regarding “TTTACCATTGCGGGTGCTCTAATAGGTGGCATGCCATGCGCGGAGTCACCTAGTGCAG”, the binding signal is 4740 fluorescence intensity (a.u.).

For “AACATAATGTTTTAACTTAAACCTTAATAATGAAATTTCTCGGAGTCACCTAGTGCAG”, the binding signal was 3670 fluorescence intensity (a.u.).

Regarding “GTGCGGATGGGGAGGTGTGGTGGAAGGGTGGACAGTGGAGCGGAGTCACCTAGTGCAG”, the binding signal is 3410 fluorescence intensity (a.u.).
